Measured values reported in ChEMBL document CHEMBL4513141, “CO-ADD screening of NIH (USA) - Clinical Collection” (2021).
Results with a measured potency or affinity are listed apart.

test system: Klebsiella pneumoniae; conditions: Concentration 20 uM; ASSAY_TEST Inhibition of Bacterial Growth; detection method Absorption (OD600); MEDIA CAMHB; plate type 384well; NBS; CORNING #3640; time 18 hr

SMILES	Inhibition
Nc1nc2ccc(Cl)cc2c2nc(-c3ccco3)nn12 [CGS-15943]	10.58%
C#CCN(C)[C@H](C)Cc1ccccc1.Cl [SELEGILINE HYDROCHLORIDE]	8.65%
C=C(C)CN1CC[C@]23c4c5ccc(O)c4O[C@H]2c2[nH]c4ccccc4c2C[C@@]3(O)C1C5.Cl.O	12.32%
C[C@]12CC[C@H](O)CC1=CC[C@@H]1[C@@H]2CC[C@@]2(C)[C@H]1CC[C@]2(C)O [METHANDRIOL]	9.75%
c1ccc(Cn2ccnc2)cc1	8.34%
CNS(=O)(=O)Cc1ccc2[nH]cc(CCN(C)C)c2c1.O=C(O)CCC(=O)O [SUMATRIPTAN SUCCINATE]	9.24%
CN(C)CCc1c[nH]c2ccc(Cn3cncn3)cc12.O=C(O)c1ccccc1 [RIZATRIPTAN BENZOATE]	7.74%
Cc1ccc(-c2nc3ccc(C)cn3c2CC(=O)N(C)C)cc1.Cc1ccc(-c2nc3ccc(C)cn3c2CC(=O)N(C)C)cc1.O=C(O)C(O)C(O)C(=O)O [ZOLPIDEM TARTRATE]	6.38%
CC(COc1ccccc1)N(CCCl)Cc1ccccc1.Cl (configuration not stated) [PHENOXYBENZAMINE HYDROCHLORIDE]	17.18%
CN(C)C(=O)C(CCN1CCC(O)(c2ccc(Cl)cc2)CC1)(c1ccccc1)c1ccccc1.Cl [LOPERAMIDE HYDROCHLORIDE]	11.49%
CC[N+](C)(C)c1cccc(O)c1.[Cl-] [EDROPHONIUM CHLORIDE]	15.01%
Brc1c(NC2=NCCN2)ccc2nccnc12 [BRIMONIDINE]	7.83%
COC(=O)C[C@](O)(CCCC(C)(C)O)C(=O)O[C@@H]1C(OC)=C[C@]23CCCN2CCc2cc4c(cc2[C@H]13)OCO4 [OMACETAXINE MEPESUCCINATE]	9.21%
CCOC(=O)C1=C(COCCN)NC(C)=C(C(=O)OC)C1c1ccccc1Cl (configuration not stated) [AMLODIPINE]	0.34%
CN1CCC[C@H]1c1cccnc1 [NICOTINE]	-4.81%
COC(=O)C1=C(C)NC(C)=C(C(=O)OC)C1c1ccccc1[N+](=O)[O-] [NIFEDIPINE]	22.28%
CC(C)NCC(O)COc1cccc2[nH]ccc12 (configuration not stated) [PINDOLOL]	17.1%
CN1C(=O)CN=C(c2ccccc2)c2cc([N+](=O)[O-])ccc21 [NIMETAZEPAM]	13.4%
c1ccc2c(c1)Nc1ccccc1S2 [PHENOTHIAZINE]	1.87%
COc1ccc2[nH]cc(CCN)c2c1 [5-METHOXYTRYPTAMINE]	5.41%
Br.COc1ccc2c3c1O[C@H]1C[C@@H](O)C=C[C@@]31CCN(C)C2 [GALANTAMINE HYDROBROMIDE]	16.19%
C[C@]12Cc3c[nH]nc3C[C@@H]1CC[C@@H]1[C@@H]2CC[C@@]2(C)[C@H]1CC[C@]2(C)O [STANOZOLOL]	7.49%
